This is a sample that favours compounds with a hit; in the whole collection about 2.8% have one here.
MBNL1-CUG inh: inhibitors of human MBNL1 binding to CUG repeat RNA; Q9NR56; TR-FRET MBNL1-His/biotin-(CUG)12 binding, 665/545 ratio; Potency, µM (top dose mostly 57.5 µM), inactives show at the top dose activity change, negative = inhibition, usual class: inhibitors; hit rate 0.036% among 280,000; AID 2675; active = well fitted inhibition curve with a large enough effect in the signal ratio, with a control signal flat, not every such curve was filed as active; inconclusive = small, poorly fitted or top-dose-only effect, or effect the other way, or a change in a side signal; inactive = no such curve, though single readings can be large or run the other way; the % refers to the signal ratio; also: potency is read from the fitted curve at half-maximal effect; % is scaled to controls: 0 for no effect and ±100 for the full control effect
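TR-FRET readout: Ex 340 nm, 665/545 nm emission ratio, normalized to buffer-only (basal) and MBNL1-(CUG)12 controls. Complex of MBNL1-His with Biotin-(CUG)12, compounds 92 nM–58 uM, incubated 60 min at room temperature.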
PTHR1 agonist: agonists of human PTHR1 parathyroid hormone receptor; HEK293 GP2 PTHR1 cells, GloSensor cAMP luminescence, 1 h; Potency, µM (top dose mostly 115 µM), for inactives: at the top dose activation, hits mostly activators; hit rate 0.075% among 410,000; also: potency is read from the fitted curve at half-maximal effect; nearly all actives have a fitted effect of over 55% in size
Target sequence (Q03431 whole entry, looked up): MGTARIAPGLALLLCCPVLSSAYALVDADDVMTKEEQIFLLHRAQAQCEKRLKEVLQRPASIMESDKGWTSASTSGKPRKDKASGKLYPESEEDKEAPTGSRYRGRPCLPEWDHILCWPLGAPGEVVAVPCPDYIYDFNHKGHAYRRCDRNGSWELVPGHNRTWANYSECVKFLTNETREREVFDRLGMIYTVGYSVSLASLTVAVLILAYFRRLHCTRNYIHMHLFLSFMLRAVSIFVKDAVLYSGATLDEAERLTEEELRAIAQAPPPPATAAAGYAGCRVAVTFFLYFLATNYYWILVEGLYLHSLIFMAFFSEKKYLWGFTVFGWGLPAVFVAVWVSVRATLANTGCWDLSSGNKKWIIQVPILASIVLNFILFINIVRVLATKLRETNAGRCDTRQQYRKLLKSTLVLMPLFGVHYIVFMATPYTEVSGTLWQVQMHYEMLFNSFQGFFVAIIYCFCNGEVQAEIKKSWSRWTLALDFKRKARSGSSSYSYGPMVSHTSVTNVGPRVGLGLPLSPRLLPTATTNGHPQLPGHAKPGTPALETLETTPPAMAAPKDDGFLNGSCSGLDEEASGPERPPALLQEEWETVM
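HEK-293-derived GP2 cells expressing PTHR1 and a GloSensor cAMP reporter, 3,000/well, plated overnight, given luciferin plus IBMX (each 0.5 mM as added) for 1 h at 37 °C, then compound for 1 h at 37 °C. Luminescence was read after 15 min at room temperature.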
D3 antag: blocks the human D3 dopamine receptor | P35462 | D3R cells, DiscoveRx beta-arrestin luminescence, antagonist mode; hits give low values | max response, negative = inhibition, % | hit rate 2.5% among 360,000 | AID 652054; in the data active = max response below about -50%; inconclusive = no clear call, values can overlap the other calls; also: % is scaled to controls: 0 for no effect and ±100 for the full control effect
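Cells expressing the human receptor were seeded at 1500 cells/well, incubated overnight at 37 degrees C in 5% CO2, then exposed to library compounds with dopamine controls for 90 minutes at 37 degrees C before luminescent detection.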
D3 ag: D3 dopamine receptor (human) agonism. P35462. D3R DiscoveRx beta-arrestin cells, luminescence, 90 min. max activation, %. hit rate 0.58% among 410,000; in the data active = max activation above about 30%; also: 0% is about no effect
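Agonist mode: compounds and dopamine controls were applied to plated cells for 90 min at 37 degrees C after an overnight attachment at 1500 cells/well. Luminescent read-out followed 30 - 60 minutes at room temperature with DiscoveRx detection reagent.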
CBFb RUNX1 block: inhibitors of human CBF-beta and RUNX1 interaction | Q01196+Q13951 | AlphaScreen CBFb-His/RUNX1-biotin binding, biochemical | Potency, µM (highest dose often 59.8 µM), without a hit: top-dose activity, negative = inhibition, most hits filed as inhibitors | 230,000 tested, under 10 active | AID 1477; also: % of control where 0% means no effect
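AlphaScreen binding: CBFb-His and RUNX1-biotin (30 nM each) preincubated 20 min, compound added for 15 min, then nickel and streptavidin beads for 90 min, all at room temperature. Disruption of the interaction by any mechanism counts as activity.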
Integrin act MD: integrin-mediated muscular dystrophy alleviation activation; hit rate 0.064% among 350,000; Potency, µM (titrated, usually from 38.3 µM), for inactives: top-dose activation, actives largely listed as activators; alpha7betagal myoblasts, beta-gal FDG fluorescence, 48 h;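 also: potency is read from the fitted curve at half-maximal effect; 100% = response of the positive control SU9516; nearly all actives have a fitted effect of over 60% in size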
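Alpha7betagal+/- myoblasts (passage 13) were plated 16-24 hr, then exposed to compounds (1:260 dilution of DMSO stock) for 48 hours at 37C. After MPER lysis, β-galactosidase reporter activity was read as FDG fluorescence (ex 480/em 540) after 30 minutes.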
* marks the source's active call; other numbers are inactive results; i = inactive; ? = inconclusive; · = no result shown; ! = not active in a repeat; [ ] = another dose, or the depositor's remark. Unless noted, calls follow the shape of the dose curve; as a rule, active = well fitted curve in the direction sought with a large enough effect; inconclusive = small, poorly fitted or top-dose-only effect, or another doubt; inactive = no such curve, though single readings can be large; an effect the other way counts as inactive or inconclusive.

SMILES | MBNL1-CUG inh | PTHR1 agonist | D3 antag | D3 ag | CBFb RUNX1 block | Integrin act MD
Cc1ccccc1-n1c(C)nc2ccccc2c1=O | -13% | i | 11 | 68*! | 2% | -25%
C=CC1CC=CCC1 (stereo unspecified) | · | · | · | · | 19%[21.7 µM] | ·
Cc1ccc(NS(=O)(=O)c2c(F)cc(F)c(Cl)c2F)cc1S(=O)(=O)N1CCOCC1 | · | -42% | -6 | 3 | · | 5%
CCOC(=O)C1(c2ccccc2)CCN(CCC(=O)Nc2ccc(C(=O)OC)cc2)CC1 | · | -5% | -51* | -19 | · | -33%
CCOC(C(=O)OCC(O)CN(CC)CC)(c1ccccc1)c1ccccc1 (stereo unspecified) | 1% | i | -60* | -5 | 4% | -17%
N#Cc1ccc2nc(-c3ccc(CN4CCC(n5c(=O)[nH]c6ccccc65)CC4)cc3)c(-c3ccccc3)nc2c1 | · | -38% | -57* | -9 | · | ·
NCC[C@H](O)C(=O)N[C@@H]1C[C@H](N)[C@@H](O[C@H]2O[C@H](CN)[C@@H](O)[C@H](O)[C@H]2N)[C@H](O[C@@H]2O[C@H](CO)[C@@H](O)[C@H]2O)[C@H]1O | · | · | · | 6 | · | ·
O=[N+]([O-])c1ccc(N(CCO)CCO)c2c1no[n+]2[O-] | · | i | -99* | -23 | · | -63%
CCCCn1c(O)c(C(C)=NCCN2CCCCC2)c(=O)[nH]c1=O | 3% | ? | -71* | -8 | 1% | -6%
C=CCC1([C@H](C)CCC)C(=O)NC(=O)NC1=O | · | · | · | -13 | · | ·
CCOC(=O)C1(c2ccccc2)CCN(CCC(=O)Nc2cccc(Br)c2)CC1 | · | -23% | -87* | -27 | · | -69%
CCN(CC)CCO[C@H]1CC[C@@]2(C)C(=CC[C@@H]3[C@@H]2CC[C@]2(C)C(=O)CC[C@@H]32)C1 | · | · | · | 34* | · | ·
COc1ccc(NCC(=O)N2CCCC2)cc1Cl | -13% | -20% | -2 | -14 | 8% | i
CCCN(CCC)C1Cc2cc(OC)c(OC)cc2C1 | · | i | -103* | -90 | 18% | ·
Cc1cccc2nc(-c3ccccc3)c(-c3ccc(CN4CCC(n5c(=O)[nH]c6ccccc65)CC4)cc3)nc12 | · | -13% | ? | -17 | · | ·
O=C(CCCN1CCC2(CC1)C(=O)N(Cc1cccc(F)c1)CN2c1ccccc1)c1ccc(F)cc1 | · | · | · | · | -12% | ·
C=C1C(=O)O[C@H]2[C@H]1[C@H](OC(=O)CC(=O)O[C@@H]1C[C@@H](C)[C@@H]3C=CC(=O)[C@@]3(C)[C@H]3OC(=O)C(=C)[C@H]13)C[C@@H](C)[C@H]1C=CC(=O)[C@]12C | 4% | -90% | -13 | -5 | 2% | -30%
CCOP(=S)(OCC)SCSc1ccc(Cl)cc1 | · | · | · | 48* | -10% | ·
CCOC(=O)C1(CCOc2ccccc2)CCN(Cc2ccccc2OC)CC1 | -14% | -18% | ? | -20 | · | -49%
Cc1oc2ccc(O)c(CN3CCCCCC3)c2c1C(=O)Nc1cccc(Cl)c1C | · | ? | · | -11 | · | ·
COc1cccc(OC)c1CN1CCCC(C(=O)c2cccc(Cl)c2)C1 (stereo unspecified) | 2% | -21% | -78* | -27 | · | 0%
COc1cc2c(cc1OC)C1[C@H]3C(=CC[C@H]1OC2O)CCN3C (stereo partly specified) | · | 18% | -54* | -38 | · | 22%
COc1cc(CN2CCN(c3cc(C)ccc3C)CC2)ccc1O | -8% | -15% | ? | -13 | 0% | -5%
Oc1cc2c(cc1CN1CCN(c3ccccc3F)CC1)OCO2 | -1% | -22% | -96* | -22 | · | -25%
Cc1ccccc1[N+](=O)[O-] | · | -13% | -16 | 3 | 4%[21.7 µM] | ·
SMILES | MBNL1-CUG inh | PTHR1 agonist | D3 antag | D3 ag | CBFb RUNX1 block | Integrin act MD
CN1CCC(O)(c2ccc(F)cc2)C(C(=O)c2ccc(F)cc2)C1 (stereo unspecified) | · | · | · | 2 | · | ·
Cc1ccc(N2C(=O)NC(=O)/C(=C\c3cc(C)n(-c4ccc(C(=O)O)cc4)c3C)C2=O)cc1 | 12% | 1% | 18 | 2 | · | 13%
CCN(CCCl)c1cc(CN(C)C)cc(NC(=O)c2ccc(C(=O)Nc3cc(CN(C)C)cc(N(CC)CCCl)c3)cc2)c1 | · | i | -84* | -12 | · | -59%
CC(=O)O[C@@]12CO[C@@H]1C[C@H](O)[C@@]1(C)C(=O)[C@H](O)C3=C(C)[C@@H](OC(=O)[C@H](O)[C@@H](NC(=O)c4ccccc4)c4ccccc4)C[C@@](O)([C@@H](OC(=O)c4ccccc4)C12)C3(C)C (stereo partly specified) | -11% | -40% | 11 | 2 | · | -46%
CCOC(=O)c1cc(-c2ccccc2)n(CCCC(=O)Nc2ccc(C)c(C)c2)c1C | · | -20% | · | -1 | · | ·
COc1ccccc1CCNC1CCC(C(C)(C)C)CC1 (stereo unspecified) | 3% | -29% | -74* | -38 | -1% | -61%
Cc1ccc(C(=O)N[C@@H](C)CN2C3=NC[C@@H](Cc4ccccc4)N3C[C@H]2Cc2ccc(O)cc2)cc1Br | -7% | -12% | -70* | -53 | 7% | -35%
O=C(c1ccccc1)c1cn(CC(=O)N2CCCc3ccccc32)c2ccccc12 | 10% | -6% | 19 | -1 | 5% | 9%
Cc1ccc(N2C(=O)NC(=O)/C(=C\C=C\c3ccco3)C2=O)cc1C | ? | -52% | -59* | 0 | ? | -55%
CCOC(=O)[C@]12Cc3ccc(C)cc3[C@H]1N(C1CCCCC1)C(=O)c1cc(OC)ccc12 | · | -96% | ? | -10 | · | ·
COc1cc(C)c(CN2CCN(c3ccccc3)CC2)cc1C | -16% | i | -65* | -52 | 4% | ?

Assay outcomes (PubChem)
